Measurements reported in ChEMBL document CHEMBL4513216, “Probing the Open Global Health Chemical Diversity Library for Multistage-Active Starting Points for Next-Generation Antimalarials” (ACS Infect Dis, 2020).
The whole screen tested about 69,000 compounds, of which about 8,600 (12%) showed an effect of 50% or more. Shown is part of a subset that was picked to be rich in strong results.

system: Plasmodium berghei; test: Screen against P. berghei liver stage (PbLuc), transformed with Luciferase, at 10uM; type: functional, HepG2; conditions: tested at 10 uM

Compared with `CC(C)C(C)NC(=O)Nc1ccc(F)c(C(N)=O)c1` (stereo not drawn), `CCOC(=O)N1CC(C)=C(C)CN1C(=O)Nc1ccc(Cl)c(Cl)c1` is higher in INHIBITION: 1.75% for the first, 13% for the second.

First: O=C(C1CNCCN1C(=O)CCc1cccnc1)N1CCOCC1 (stereo not drawn)
Second: O=C(c1cccnc1)N1CCCC1C1CCN(Cc2ccccc2)CC1 (stereo not drawn)
The INHIBITION of the first is lower: 42.1% for the first, 73.6% for the second.

Going from `CNC(=O)[C@@H]1[C@H]2CN(Cc3ccccn3)CCN2C[C@H]1c1ccccc1` to `O=C(c1ccncc1)N1CCCC1C1CCN(Cc2ccccc2)CC1` (stereo not drawn), the INHIBITION rises from 8.61% to 51.1%.

Going from `Cc1csc(NC(=O)Cn2nc(C)ccc2=O)n1` to `Cc1cccc(C(=O)N2C[C@@H]3C(CC(=O)NC(C)C)[C@@H]3C2)n1` (stereo partly drawn), the INHIBITION falls from 37.8% to -50.4%.

Compared with `O=C(COCCOc1ccccc1)NC1CCN(C(=O)C2CC2)CC1`, `O=C(C1CC1)N1CCCC1C1CCN(Cc2ccccc2)CC1` (stereo not drawn) is lower in INHIBITION: 29.9% for the first, -12.6% for the second.

First: COCCN1C(=O)CCC12CCN(C(=O)CC1CC1)CC2
Second: COc1cccc(SCC(=O)N2CCC(N3CCCC3=O)CC2)c1
The INHIBITION of the first is lower: 21.6% for the first, 43.9% for the second.

Going from `CN(Cc1ccncc1)C(CO)c1cccc(F)c1` (stereo not drawn) to `CN(Cc1ccncc1)C(CO)c1cccc(Br)c1` (stereo not drawn), the INHIBITION falls from 68.5% to 4.52%.

Compared with `CN(Cc1ccccn1)C(CO)c1cccc(Br)c1` (stereo not drawn), `CN(Cc1cccnc1)C(CO)c1cccc(Br)c1` (stereo not drawn) is lower in INHIBITION: 88% for the first, 85.2% for the second.

Going from `COc1cc(F)ccc1N(C)Cc1ccncc1` to `CC(C)OCCCN(Cc1ccncc1)Cc1cccc(F)c1`, the INHIBITION rises from -24.9% to 43.6%.

Compared with `CN(Cc1nccn1C)C(CO)c1cccc(Br)c1` (stereo not drawn), `CN(Cc1cnn(C)c1)C(CO)c1cccc(Br)c1` (stereo not drawn) is higher in INHIBITION: 33.7% for the first, 49% for the second.

Going from `CN(Cc1ccccn1)C(C(=O)O)c1ccc2c(c1)OCO2` (stereo not drawn) to `O=c1[nH]c2cc3c(cc2cc1CN1CCCC1c1ccccn1)OCO3` (stereo not drawn), the INHIBITION falls from 40.3% to 6.94%.

First: CCn1nnc(NCc2ccccc2OCc2ccc(Cl)cc2)n1
Second: CCOc1ccc(Br)cc1S(=O)(=O)N(CC)Cc1ccc(N(C)C)cc1
The INHIBITION of the first is lower: -3.5% for the first, 61.5% for the second.

Compared with `CCN1CCN(CCNC(=O)c2sc(C)nc2C)CC1`, `CCCNC(=O)CN1CCC(NC(=O)c2cc(CC)ccc2O)CC1` is lower in INHIBITION: 1.75% for the first, -23.15% for the second.

Compared with `CN(C)C(=O)N1CC2(CCN(CC3CC3)CC2)c2cc(F)ccc21`, `COc1cccc(SCC(=O)N2CCCC(N3CCCC3=O)C2)c1` (stereo not drawn) is higher in INHIBITION: -13.4% for the first, 15.5% for the second.

First: Cc1cc(C2CCN(S(=O)(=O)c3cn(C)cn3)CC2)ccn1
Second: O=S(=O)(c1cccs1)N1CCCC(c2nccs2)C1 (stereo not drawn)
The INHIBITION of the first is higher: 17.1% for the first, -27.4% for the second.

First: CCC(C)(C)C(=O)N1C[C@@H]2C[C@@H](c3nnc(C)[nH]3)O[C@@H]2C1
Second: Cc1oncc1C(=O)N1CC[C@H]2[C@H](C[C@@H](CN3CCCC3)N2C)C1
The INHIBITION of the first is higher: 30.5% for the first, 16.6% for the second.

First: OCC1(NCc2cnc(-c3ccccn3)s2)CCOCC1
Second: FC1(F)CCN(Cc2ccccn2)CC12CCN(c1cnccn1)C2 (stereo not drawn)
The INHIBITION of the first is lower: -16.4% for the first, 34% for the second.

Going from `CCc1nc(C2CCCN2CC(=O)NCCc2ccsc2)no1` (stereo not drawn) to `N#Cc1ncn(CC(=O)N2CCCC2c2cccs2)n1` (stereo not drawn), the INHIBITION falls from 25.6% to 23.3%.

First: CC(=O)NCc1cc2n(n1)CCN(Cc1cccc(Cl)c1F)C2
Second: O=C(CN1CCOc2ccccc2C1)NCc1cc2n(n1)CCCNC2
The INHIBITION of the first is lower: 10.7% for the first, 12.9% for the second.

Compared with `Cc1c(C(C)NC2CCN(C(C)C)CC2)cnn1-c1ccc(F)cc1F` (stereo not drawn), `Cc1c(C(C)NC2CSCCSC2)cnn1-c1ccc(F)cc1F` (stereo not drawn) is lower in INHIBITION: 46.9% for the first, 43.7% for the second.

Going from `COc1ccc(-n2ncc(C(C)NC3CCSCC3)c2C)cc1` (stereo not drawn) to `COc1ccc(-n2ncc(C(C)NC3CCOCC3)c2C)cc1` (stereo not drawn), the INHIBITION falls from 53.8% to 23.7%.

Compared with `COc1ccc(-n2ncc(C(C)NC3Cc4ccccc4C3)c2C)cc1` (stereo not drawn), `Cc1c(C(C)NCc2cnn(C)c2)cnn1-c1ccccc1` (stereo not drawn) is lower in INHIBITION: 63.8% for the first, 43% for the second.

Going from `O=C(N[C@@H]1CN(C2CCCC2)C[C@@H]2CCCO[C@@H]21)c1cnccn1` to `N#Cc1cccnc1N1CCC(C2CCCCCN2C(=O)C2CC2)CC1` (stereo not drawn), the INHIBITION rises from -45.5% to -1.3%.

Going from `CC1CCCCN1C(=O)Cn1cnc(C#N)n1` (stereo not drawn) to `CCC1CCCCN1C(=O)Cn1cnc(C#N)n1` (stereo not drawn), the INHIBITION falls from 69.3% to 47.9%.

Going from `CSc1ccc(-c2cc(CN)nc3ccnn23)cc1` to `CCOc1ccc2[nH]c(=O)c(CN3CCCC3c3ccccn3)cc2c1` (stereo not drawn), the INHIBITION rises from 13% to 32.7%.

Compared with `COc1cccc(NC(=O)NC2(c3noc(CN(C)C)n3)CCCC2)c1`, `Cc1c(NC(=O)CN(C)S(C)(=O)=O)cccc1OC1CCCC1` is lower in INHIBITION: 16.2% for the first, -28.2% for the second.

First: CCN(CC)CCn1cc(NC2CCSCC2)cn1
Second: Cc1ccc(CN(CCCN2CCOCC2)Cc2cnn(C)c2)o1
The INHIBITION of the first is lower: -3.21% for the first, 30.15% for the second.

First: Fc1ccc(C2(c3noc(CCN4CCCCO4)n3)CCOC2)cc1 (stereo not drawn)
Second: O=C(Nc1ccc(CCN2CCC(O)CC2)cc1)C1CCCOC1 (stereo not drawn)
The INHIBITION of the first is lower: -23.4% for the first, 20.06% for the second.

First: O=c1[nH]c2cc3c(cc2cc1CN1CCCC1c1ccccn1)CCC3 (stereo not drawn)
Second: O=C(c1cccs1)N1CCN(Cc2cc(=O)c3ccccc3[nH]2)CC1
The INHIBITION of the first is higher: 56.5% for the first, 15.4% for the second.

Going from `CC(NCc1ccsc1)c1ccc2c(c1)NC(=O)CO2` (stereo not drawn) to `Cc1ccc(CNC(=O)N2CCc3ccccc3C2CO)s1` (stereo not drawn), the INHIBITION rises from 22.15% to 28.7%.

Compared with `COc1cccc(SCC(=O)N2CCC(N3CCCC(O)C3)CC2)c1` (stereo not drawn), `O=C(c1ccoc1)N1CCCC1C1CCN(Cc2ccccc2)CC1` (stereo not drawn) is lower in INHIBITION: 64.9% for the first, 51.1% for the second.

Compared with `O=S(=O)(c1ccccc1)N1CCCC(c2nccs2)C1` (stereo not drawn), `O=S(=O)(c1ccccc1F)N1CCCC(c2nccs2)C1` (stereo not drawn) is higher in INHIBITION: 31.6% for the first, 61.7% for the second.

Compared with `CN(CCS(=O)(=O)c1cc(Cl)ccc1Cl)CC(N)=O`, `CN(CCS(=O)(=O)c1cc(Cl)ccc1Cl)CC(=O)Nc1cccc(F)c1` is higher in INHIBITION: 10.6% for the first, 59.4% for the second.

First: CN(CCS(=O)(=O)c1cc(Cl)ccc1Cl)CC(=O)Nc1ccc(F)cc1
Second: COc1ccc(Br)cc1S(=O)(=O)N(C)Cc1ccc(N(C)C)cc1
The INHIBITION of the first is lower: -8.22% for the first, 5.76% for the second.

First: Cc1nnc2n1CCN(C(=O)C1CCC(n3cccc3)CC1)C2 (stereo not drawn)
Second: O=C(c1ccoc1)N1CC[C@@H](N2CCOCC2)[C@@H]1Cc1ccccc1
The INHIBITION of the first is lower: 20.8% for the first, 35.7% for the second.

First: COC(=O)CC(c1cccnc1)c1oc(C)cc(=O)c1O (stereo not drawn)
Second: COc1ccccc1OCCCn1c(C)c(C)oc1=O
The INHIBITION of the first is lower: -14.8% for the first, -10.2% for the second.

Compared with `COc1ccccc1CN1CC(OC)CN(C(=O)CC(C)C)CC1=O` (stereo not drawn), `Cn1ccc(CN2CCC(Cc3ccccc3)CC2)cc1=O` is lower in INHIBITION: 4.82% for the first, -0.219% for the second.

Going from `Cc1ccc(CN2CCc3c(CN(C)C)n[nH]c3C2)s1` to `O=C(NCC1CCCO1)c1nc2c(s1)CCCN2Cc1ccccc1` (stereo not drawn), the INHIBITION falls from 13.7% to -57.7%.

First: OCCN1CCC(F)(F)C2(CCN(c3cnccn3)C2)C1 (stereo not drawn)
Second: OCCN1CCC(F)(F)C2(CCN(c3cccnc3)C2)C1 (stereo not drawn)
The INHIBITION of the first is lower: 16.6% for the first, 60.2% for the second.

Going from `Cn1ccnc1CN1CCC(F)(F)C2(CCN(c3cccnc3)C2)C1` (stereo not drawn) to `Cn1cc(CN2CCC(F)(F)C3(CCN(c4cccnc4)C3)C2)cn1` (stereo not drawn), the INHIBITION falls from 31.2% to 15.4%.

First: FC1(F)CCN(c2ccccc2)CC12CCN(c1ncccn1)C2 (stereo not drawn)
Second: FC1(F)CCN(Cc2ccccn2)CC12CCN(c1ncccn1)C2 (stereo not drawn)
The INHIBITION of the first is lower: -15.3% for the first, 47.5% for the second.

Going from `FC1(F)CCN(Cc2ccccn2)CC12CCN(c1cccnc1)C2` (stereo not drawn) to `FC1(F)CCN(Cc2cccnc2)CC12CCN(c1ccccn1)C2` (stereo not drawn), the INHIBITION falls from 85.9% to 68.2%.

Compared with `FC1(F)CCN(Cc2ccncc2)CC12CCN(Cc1ccccn1)C2` (stereo not drawn), `FC1(F)CCN(Cc2ccncc2)CC12CCN(c1cccnc1)C2` (stereo not drawn) is higher in INHIBITION: 48.9% for the first, 91.9% for the second.

First: FC1(F)CCN(Cc2ccncc2)CC12CCN(c1cnccn1)C2 (stereo not drawn)
Second: FC1(F)CCN(Cc2cccnc2)CC12CCN(c1cnccn1)C2 (stereo not drawn)
The INHIBITION of the first is higher: -13.2% for the first, -20.1% for the second.

Compared with `FC1(F)CCN(Cc2cccnc2)CC12CCN(c1ccccc1)C2` (stereo not drawn), `O=C(O)CN1CCC(F)(F)C2(CCN(c3ccccc3)C2)C1` (stereo not drawn) is lower in INHIBITION: 92.8% for the first, 53.9% for the second.

First: CCn1c(SCC(N)=O)nnc1C(C)NC(=O)c1ccc(Cl)cc1 (stereo not drawn)
Second: Cc1nn(-c2ccc(C(=O)O)cc2)c2c1C(CC(C)C)SCC(=O)N2 (stereo not drawn)
The INHIBITION of the first is higher: 31.6% for the first, 10.6% for the second.

Going from `CCS(=O)(=O)N1CCC2(CN(c3cccc(C)n3)C2)C1` to `O=C(O)CN1CCC(F)(F)C2(CCN(c3ccccn3)C2)C1` (stereo not drawn), the INHIBITION falls from 18.5% to -4.02%.

Compared with `CCc1ncc2c(n1)CN(c1nnc(C)c(C)c1C#N)CC2`, `Cc1nn(C)cc1-c1cc(C(=O)N2CCc3ncc(Cl)cc3C2)on1` is higher in INHIBITION: -28.7% for the first, 7.15% for the second.

First: CNC(=O)CN1CCC2(CCCN(CC3CCOC3)C2)CC1 (stereo not drawn)
Second: O=C(c1ccc(CN2CCCCC2)cc1)N1CCCC1c1cccs1 (stereo not drawn)
The INHIBITION of the first is lower: 8.6% for the first, 31% for the second.

Compared with `Cn1cc(CN2CCC(F)(F)C3(CCN(c4ccccn4)C3)C2)cn1` (stereo not drawn), `O=C(CO)N1CCC(F)(F)C2(CCN(c3ccccc3)C2)C1` (stereo not drawn) is higher in INHIBITION: 0.618% for the first, 31.4% for the second.

First: N#CCc1ccc(NC(=O)Cn2cc(I)cn2)cc1
Second: CN(C(=O)c1cccnc1)C1CCCN(CCc2ccccc2)C1 (stereo not drawn)
The INHIBITION of the first is lower: 36.6% for the first, 42.2% for the second.

First: CCN(Cc1ccc(N(C)C)cc1)S(=O)(=O)c1cc(Br)ccc1OC
Second: CCNc1cc2c(nn1)CCN(C(=O)c1cccc(CSC)c1)C2
The INHIBITION of the first is lower: 7.65% for the first, 37.3% for the second.

First: O=C(c1cc[nH]n1)N1CCCC1C1CCN(Cc2ccccc2)CC1 (stereo not drawn)
Second: O=C(c1ccco1)N1CCCC1C1CCN(Cc2ccccc2)CC1 (stereo not drawn)
The INHIBITION of the first is higher: 37.9% for the first, 21.3% for the second.

Going from `Cc1cccnc1C(=O)N1CCC(Cc2cnc3[nH]ccc3c2)CC1` to `OCC(O)CN(CCN1CCOCC1)Cc1ccco1` (stereo not drawn), the INHIBITION falls from 44.8% to 43.9%.
